Screen size: about 260,000 compounds; about 1,500 (0.58%) were called active. Inconclusive results (about 5%) are left out.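 The calls were made as follows: active = inhibition above a set limit at one or more doses, reproduced on every date tested; inconclusive = results disagree between test dates, or hit never tested in dose response; inactive = the rest.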 A selection follows. Entries with a potency or affinity are not part of this list.
The compounds below were run against Virion infectivity factor (Human immunodeficiency virus type 1 group M subtype B (isolate BH10)) + Virion infectivity factor (Human immunodeficiency virus type 1 group M subtype B (isolate BRU/LAI)) + Virion infectivity factor (Human immunodeficiency virus type 1 group M subtype B (isolate PCV12)) + Virion infectivity factor (Human immunodeficiency virus type 1 group M subtype B (isolate HXB2)) + DNA dC->dU-editing enzyme APOBEC-3G (Homo sapiens) (UniProt P69720+P69721+P69722+P69723+Q9HC16) (assay: HIV-1 Vif–A3G interaction blockers – biochemical, TR-FRET, GST-Vif 1-94, biotin-A3G peptide, dose response retest, primary screen (AID 1117319;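 also: Vif residues 1-94 fused to GST binding biotinylated APOBEC3G peptide 110-148; 0% = full assay without inhibitor and 100% = GST in place of GST-Vif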)). Details: TR-FRET GST-Vif / biotin-A3G peptide binding; active compounds read high.

inhibition, inactive:
O=C(CNS(=O)(=O)c1ccccc1Br)OCC(=O)N1CCc2ccccc21 4.27%
Cc1onc(-c2c(F)cccc2Cl)c1C(=O)N1CCOC12CCCCC2 -10.5%
Nc1ccc(S(=O)(=O)c2cccc(N)c2)cc1 0.36%
Nc1ccc(S(=O)(=O)c2ccc(N)cc2)cc1 -4.69%
COc1ccc(-c2csc3nc(C)nc(N4CCN(C(C)=O)CC4)c23)cc1OC -6.79%
COc1cc(S(=O)(=O)NC2CCCCC2)ccc1F -3.56%
COc1ccc(C2c3c(-c4ccccc4O)n[nH]c3C(=O)N2Cc2ccco2)cc1OC (centres undefined) -4.89%
CC(C)[C@@H]1N[C@]2(C(=O)Nc3ccccc32)[C@@H]2C(=O)N(c3cccc(C(F)(F)F)c3)C(=O)[C@@H]21 7.45%
NC(=O)C[C@@H]1N[C@]2(C(=O)Nc3ccccc32)[C@@H]2C(=O)N(C3CCCCC3)C(=O)[C@H]12 6.65%
C=CCNC(=S)N/N=C/c1ccc(N(CC)Cc2ccccc2)cc1 -8.07%
CCOC(=O)c1cc(-c2cccc(C(F)(F)F)c2)nc2nc(SC)[nH]c(=O)c12 -8.37%
O=C(Nc1ccnn1C1CCN(Cc2ccc(C#CCCO)cc2)CC1)c1cccc(F)c1 4.84%
CCS(=O)(=O)Nc1ccc(NC(C)=O)cc1 10.1%
CNC(=O)CSc1nnc(-c2ccccc2)n1C -0.87%
Cc1oc(-c2cccc(Cl)c2)nc1CN1CCC(C(=O)N2CCN(c3ccccn3)CC2)CC1 6.2%
CCc1ccc(-c2nc(CN3CCC(C(=O)N4CCN(c5ccccn5)CC4)CC3)c(C)o2)cc1 -7.35%
CCOc1ccc2nc(NC(=O)C3CCCN(S(=O)(=O)c4c(C)noc4C)C3)sc2c1 (centres undefined) -3.03%
Cc1cc(NC(=O)c2ccc(Cl)cc2)c(C)cc1O -1.13%
Cc1cc(C(c2ccc(O)cc2)c2cc(C)c(O)cc2C)c(C)cc1O 1.89%
CCOC(=O)c1c(S(=O)(=O)NCC2CCN(Cc3cccc(F)c3)CC2)c(C)n(C)c1C -4.42%
O=C(CCN1C(=O)/C(=C/c2ccccc2Cl)SC1=S)NC1=NCCS1 9.65%
O=C(CCN1C(=O)S/C(=C\c2cccs2)C1=O)NC1=NCCS1 25.6%
CCC1(c2ccc(F)cc2)NC(=O)N(CC(=O)NCc2ccc(C)cc2)C1=O (centres undefined) -8.4%
COc1cccc(C(=O)N2CCN(C(=O)Cc3ccccc3)CC2)c1 -2.27%
CC1=NN(c2ccccc2)C(=O)/C1=C\c1cc(C)n(C)c1C 6.69%
O=C(Cn1cnc2c(nnn2Cc2ccccc2)c1=O)NCc1ccco1 -2%
Cc1ccc(Cn2nnc3c(=O)n(CC(=O)NCc4ccco4)cnc32)cc1 16.3%
CC(O)CNc1ccc([N+](=O)[O-])cc1S(=O)(=O)N1CCOCC1 (centres undefined) 6.02%
NS(=O)(=O)c1ccc(N/N=C/c2ccccc2C(=O)O)c([N+](=O)[O-])c1 -3.72%
O=[N+]([O-])c1ccc(NCCCO)c(S(=O)(=O)N2CCOCC2)c1 -0.32%
NS(=O)(=O)c1ccc(N/N=C/c2ccc(O)cc2O)c([N+](=O)[O-])c1 -13.8%
O=C(CCNS(=O)(=O)c1ccc(Br)cc1)N1CCN(c2ccccc2O)CC1 0.32%
Cc1ccc(OCCOCCN2CCN(C)CC2)c([N+](=O)[O-])c1 6.13%
CCOC(=O)C1CCN(c2c(NCc3ccc(C(=O)NC4CCCC4)cc3)c(=O)c2=O)CC1 0.11%
COc1ccc(Cc2c(O)nc(SCC(=O)N3CCCCCC3)[nH]c2=O)cc1 -4.82%
Cc1cccc(NC(=O)/C=C/c2cccs2)n1 4.61%
O=C(/C=C/c1cccs1)Nc1cccc(NC(=O)/C=C/c2cccs2)n1 13.7%
Cc1nn(-c2ccc(Cl)cn2)c2c1C(=O)CC(C)(C)C2Br (centres undefined) -0.39%
CO[C@@]12[C@@H]3N[C@@H]3CN1C1=C(C(=O)C(N)=C(C)C1=O)[C@@H]2COC(N)=O 5.83%
[O-][n+]1c2ccc3nonc3c2nn1-c1ccccc1Cl -0.31%
O=C(CSc1ccc(-c2ccccn2)nn1)Nc1nccs1 -5.9%
CCOCCCNC(=O)c1cccc(NC(=O)C2=C(C)OCCS2)c1 -0.24%
COc1ccc([N+](=O)[O-])cc1NC(=O)COC(=O)Cc1cc(OC)c(OC)c(OC)c1 -5.64%
COc1cc(CC(=O)OCC(=O)Nc2ccc([N+](=O)[O-])cc2)cc(OC)c1OC 31.8%
Cc1csc(SCC(=O)NC2CCS(=O)(=O)C2)n1 (centres undefined) -3.32%
COc1cccc(NC(=O)CN2C(=O)COc3ccc(S(=O)(=O)N4CCOCC4)cc32)c1 0%
CC(=O)c1ccc(NC(=O)c2ccc(-n3cnnn3)cc2)cc1 -12.9%
CCOC(=O)c1cccc(NC(=O)c2ccc(-n3cnnn3)cc2)c1 -5.14%
COc1ccc(NC(=O)CCc2ccccc2)cc1S(=O)(=O)N1CCCCC1 2.14%
O=C(Nc1nc2ccccc2s1)c1ccc2c(c1)S(=O)(=O)c1ccccc1C2=O 28.5%
O=C(c1ccc(Br)o1)N1CCN(C/C=C/c2ccccc2)CC1 2.12%
C/C(=N\NC(=S)NCc1ccccc1)c1ccc(C(C)(C)C)cc1 9.19%
C/C(CCC(=O)O)=N/Nc1ccc([N+](=O)[O-])cc1[N+](=O)[O-] 5.85%
NC(=O)C1CCN(C2OC(=O)c3ccccc32)CC1 (centres undefined) -1.56%
CC(C)NC1=C(Cl)C(=O)c2ccccc2C1=O 2.61%
O=C1C(Cl)=C(NCCCN2CCOCC2)C(=O)c2ccccc21 3.39%
CN1CCN(C2=C(Cl)C(=O)N(Cc3ccccc3)C2=O)CC1 14.1%
CN1CCN(C2=C(NS(=O)(=O)c3ccccc3)C(=O)c3ccccc3C2=O)CC1 -3.21%
NC(=O)C1CCN(C2=C(NS(=O)(=O)c3ccc(Cl)cc3)C(=O)c3ccccc3C2=O)CC1 10.6%

From PubChem BioAssay AID1117319 (Southern Research Institute, 2015)
